# AHR activator: human AHR activation. activation, % at 5 µM. P35869. AHR-responsive luciferase reporter cells, luminescence. 320,000 tested, 2.5% active. AID 2796; in the data active means activation above about 47%;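 further: 0% = vehicle wells and 100% = reference agonist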
# Target sequence (P35869 whole entry, looked up): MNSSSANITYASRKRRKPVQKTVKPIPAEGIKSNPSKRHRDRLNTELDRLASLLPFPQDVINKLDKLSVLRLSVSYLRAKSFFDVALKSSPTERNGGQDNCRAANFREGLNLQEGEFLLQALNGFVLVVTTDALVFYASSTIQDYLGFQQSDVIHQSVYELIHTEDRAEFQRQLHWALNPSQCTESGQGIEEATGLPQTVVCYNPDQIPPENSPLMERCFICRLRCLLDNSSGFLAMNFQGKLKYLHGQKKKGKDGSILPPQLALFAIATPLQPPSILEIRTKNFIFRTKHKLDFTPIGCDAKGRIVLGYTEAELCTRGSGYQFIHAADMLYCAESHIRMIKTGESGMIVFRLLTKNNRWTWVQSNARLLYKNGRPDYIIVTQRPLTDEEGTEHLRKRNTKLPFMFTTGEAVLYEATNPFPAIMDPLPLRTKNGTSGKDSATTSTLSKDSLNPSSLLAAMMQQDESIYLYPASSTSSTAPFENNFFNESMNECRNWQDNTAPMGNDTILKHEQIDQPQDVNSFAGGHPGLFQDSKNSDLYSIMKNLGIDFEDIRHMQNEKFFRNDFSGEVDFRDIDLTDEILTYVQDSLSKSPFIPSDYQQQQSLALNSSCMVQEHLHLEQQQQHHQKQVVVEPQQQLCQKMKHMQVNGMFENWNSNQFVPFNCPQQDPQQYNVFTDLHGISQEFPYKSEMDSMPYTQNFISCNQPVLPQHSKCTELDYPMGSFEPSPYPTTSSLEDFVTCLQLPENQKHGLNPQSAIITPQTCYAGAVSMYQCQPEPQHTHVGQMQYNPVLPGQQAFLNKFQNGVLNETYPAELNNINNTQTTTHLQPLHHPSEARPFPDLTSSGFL
# GAA850 FXN act: frataxin GAA850 promoter activation; HEK293 lucGAA850 FXN promoter luciferase reporter, 24 h; percent of 10 µM SAHA response; activation, % at 6 µM; 360,000 tested, 0.56% active; AID 540364;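 active means activation above the average of all compounds screened plus 3 SD, cutoff fixed separately per campaign, cut at about 7.5% in these data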;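 further: 0% = DMSO wells and 100% = 10 µM SAHA wells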
# HSF-1 act: increases HSF-1 driven luciferase reporter signal | activation, % at 9 µM | NIH3T3-HGL HSF-1 luciferase reporter, MG132, 8 h; 100% = twice DMSO control signal | 300,000 tested, 1.7% active;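 active means mean replicate activation of at least 50% with a set share of replicates each reaching 50%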;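 further: 0% = median of the neutral control wells and 100% = twice that signal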
# HSF1 inhib: HSF1 inhibition; NIH3T3-HGL HSE-luciferase, MG132-induced, luminescence 8 h; stronger effect = lower value; activity change, negative = inhibition, % at 7.5 µM (by protocol); 300,000 tested, 0.77% active; AID 2098;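 active means more than half of replicate wells show activity change below -50%, luminescence cut by over half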;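 further: luciferase reports HSF-1 transcriptional activity via heat shock element; 0% = median of DMSO wells and -100% = zero luminescence signal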
# Numbers without * were called inactive; · = no result given. Compounds with a hit are over-represented: about 4.6% of the library has one in this group of screens.
SMILES,AHR activator,GAA850 FXN act,HSF-1 act,HSF1 inhib
Oc1cccc(-c2nc3ccc4ccccc4c3c3c2CCC3)c1,7,5,59*,37
Cc1c(C(=O)Nc2ccc(Cl)cc2)c2ccccn2c1CCc1ccncc1,87*,7,66*,37
Nc1cccc2c1C(=O)N(c1ccccc1)C2=O,49*,0,21,6
Cc1cc(C)c(C#N)c(SCc2nnc(-c3ccccc3)o2)n1,-15,-15,-88,-85*
COc1cccc2sc(Nc3nnc(-c4ccc(F)cc4)o3)nc12,66*,0,6,4
O=C(NNC(=O)c1cc(OCC(F)(F)F)ccc1OCC(F)(F)F)c1cccc(C(F)(F)F)c1,12,1,-12,-23
Cc1ccccc1NC(=O)C1=CC=CN2CCS(=O)(=O)N=C12,1,5,·,·
O=C(N/N=C/c1ccccc1Cl)c1ccc(F)cc1,0,5,56*,32
CC(=O)C(Cc1ccccc1)NC(=O)CN1CCc2ccccc2C1 (centres undefined),2,1,16,4
O=C1CC(NS(=O)(=O)c2ccc3ccccc3c2)CN1c1ccccc1 (centres undefined),1,0,15,4
CC1(C)CC(=O)C(C=Nc2ccc3cn[nH]c3c2)=C(O)C1,18,1,54*,32
O=C(CCC(=O)N1CCOc2ccccc21)Nc1ccccc1Br,25,-1,3,0
CC(=O)c1cccc2c(O)c(C3=Nc4ccccc4C3=O)[nH]c12,61*,1,62*,33
CCOC(=O)c1c(N/N=C/c2cccnc2)n[nH]c1C,52*,-1,14,12
c1ccc(Cn2nnc3c(Nc4ccc5c(c4)OCO5)nc(C4CC4)nc32)cc1,70*,-1,13,9
CCN(CC)C(=O)Oc1ccc(Br)cc1C(=O)Nc1ccc(F)cc1F,89*,-1,72*,38
CCCOc1ccc(OCCSc2nnc(N)s2)cc1,26,2,125*,59
O=C(Nc1nc2ccc(F)cc2s1)c1ccccn1,37,·,110*,60
N#C/C(=C\c1ccc([N+](=O)[O-])cc1)c1ccccn1,17,2,73*,49
COc1ccc(C(=O)C[n+]2cc(Br)cc3ccccc32)cc1[N+](=O)[O-],71*,3,9,4
COc1cccc(NC(=O)NC2(C(F)(F)F)Oc3ccccc3O2)c1,7,4,67*,39
O=C(CCS(=O)(=O)c1cccs1)N1CCN(c2ccc(F)cc2)CC1,4,3,10,3
Cc1cc(C(=O)CSc2nnc(-c3cccs3)o2)c(C)n1-c1ccccc1,6,-12,-76,-73*
CCn1cnc2cc(NCc3cccs3)ccc21,8,5,2,6
Cc1cc(C)c(S(=O)(=O)N2CCCC(C(=O)NCCC3=CCCCC3)C2)c(C)c1 (centres undefined),2,0,60*,27
SMILES,AHR activator,GAA850 FXN act,HSF-1 act,HSF1 inhib
N#Cc1ccccc1N=Cc1ccc(Br)cc1,12,0,14,7
COc1ccc(-c2cc(-c3ccccc3)nc(NN)n2)cc1OC,65*,2,10,0
Cc1noc(C(=O)N2CCN(Cc3ccc4c(c3)OCO4)CC2)c1Cl,6,0,32,10
Cn1c(CCc2nc3ccccc3[nH]2)n[nH]c1=S,0,0,-17,-1
O=C(Nc1ccccc1O)c1ccccc1O,131*,2,33,12
Oc1ccccc1-c1nc2c3ccccc3c3ccccc3c2[nH]1,53*,1,9,-1
O=C(CN1CCN(Cc2ccc3c(c2)OCO3)CC1)Nc1cc(S(=O)(=O)N2CCCC2)ccc1Cl,0,0,1,-10
CC(=NNC(=S)Nc1ccccc1)c1ccccn1,·,1,·,·
CCc1ccccc1NS(=O)(=O)c1cc2c3c(c1)CCN3C(=O)CC2,·,0,62*,21
O=C(CNS(=O)(=O)c1cccc(Cl)c1)Nc1ccc(-c2nc3ccccc3s2)cc1,34,4,3,7
Clc1ccc(/C=N/Nc2nc(Cl)nc3ccccc23)cc1,65*,5,37,14
O=C(Nc1ccccc1N1CCCC1)c1ccc(Cl)cc1Cl,39,2,-2,2
OCC[C@@H]1C[C@@H](O)[C@H](O)[C@]2(OCCc3ccccc32)O1,-1,2,2,0
CCOC(=O)CC(NC(=O)C1c2ccccc2Oc2ccccc21)c1ccccc1Cl (centres undefined),4,-4,102*,49
CCc1nnc(NC(=O)c2cc(-c3ccncc3)nc3ccccc23)s1,62*,0,1,0
COc1cccc(N=CC2=C(O)CC(C)(C)CC2=O)c1,5,2,87*,43
N#Cc1c(SCC(=O)Nc2nncs2)sc2c(O)cc(=O)[nH]c12,50*,3,-19,-6
CCN(CC)c1ccc(CNc2ccc3c(c2)ncn3CC)cc1,6,·,-3,5
Cc1ccccc1C(=O)NNC(=O)C(=O)Nc1cccc(Cl)c1C,-6,-2,13,6
Cc1ccc(-c2ccnc3c(Br)c(C)nn23)cc1,20,2,17,4
Cc1ccc(Sc2ccc([N+](=O)[O-])cc2[N+](=O)[O-])nc1,2,0,12,7
Nc1ccc(S(=O)(=O)c2cc(O)c3ccccc3c2O)cc1,·,3,·,·
FC(F)(F)c1ccc(Sc2nnc(-c3cccs3)n2CC2CCCO2)nc1 (centres undefined),-2,1,58*,12
O=C(COc1ccccc1)NC(=S)Nc1cccc2cc(O)ccc12,14,1,85*,66
Cc1nn(-c2ccc(C(=O)Nc3nnc(C4CC4)s3)cc2)c(C)c1Cl,-3,1,7,0
SMILES,AHR activator,GAA850 FXN act,HSF-1 act,HSF1 inhib
O=C(Nc1cccc(Cl)c1)N1CCCC1,2,2,0,-6
CC1CCN(c2ccccc2NC(=O)c2ccc(C#N)cc2F)CC1,71*,1,-7,-4
O=C(NCCN1CCN(c2cccc(Cl)c2)CC1)c1cccn2c(=O)c3ccccc3nc12,·,1,·,·
COc1ccc(N2CCN(S(=O)(=O)c3cc4c(cc3C)N(C(C)=O)CCO4)CC2)cc1,0,-1,-67,-58*
Cc1sc2ncnc(N3CCC(C(=O)Nc4nc(-c5cccs5)cs4)CC3)c2c1C,7,1,-55,-54*
COc1ccc(-c2nnsc2N2C(=O)c3ccccc3C2=O)cc1,1,1,-1,-3
O=C(Cn1cc([N+](=O)[O-])cn1)NCC1CCCO1 (centres undefined),2,-1,-71,-63*
COCc1cc(C)nc(OCC(=O)N/N=C/c2ccc(OC)c(OC)c2)c1C#N,63*,4,2,0
Cc1cc(N2CCC(C)CC2)n2ncc(-c3ccccc3)c2n1,14,-6,-81,-79*
COc1cccc(-c2cc(NC=O)c3ncc(-c4ccc(F)c(Cl)c4)n3c2)c1,·,3,·,·
COc1ccc(OC)c(N(CC(=O)Nc2ccccc2)S(C)(=O)=O)c1,3,1,-72,-65*
